Compound activity: PubChem BioAssay, National Center for Advancing Translational Sciences (NCATS)
SMN2 splice up: qHTS Assay for Enhancers of SMN2 Splice Variant Expression; Potency, µM (highest dose often 46.1 µM), most hits filed as activators; HEK293 SMN2-luciferase splicing reporter, luminescence, 30-36 h; hit rate 2.8% among 210,000; also: nearly all actives have a fitted effect of over 55% in size
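HEK293 cells carry an SMN2 minigene-luciferase reporter in which exon 7 inclusion puts luciferase in frame. Cells were seeded at 2000 cells/well, attached for 10-12 hours, then exposed to compounds for 30-36 hours at 37C before ONE-Glo luminescence.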
uPA generation: qHTS for Inhibitors of Cell Surface uPA Generation; AID 540303, 2011; cell surface uPA generation assay, qHTS; hit rate 0.31% among 330,000; Potency, µM (doses to about 38.3 µM), actives largely listed as inhibitors; active = well fitted inhibition curve with a large enough effect; inconclusive = small, poorly fitted or top-dose-only effect; inactive = no such curve, though single readings can be large or run the other way; tested in mouse RAW 264.7 cells; also: nearly all actives have a fitted effect of over 55% in size
Rab9 prom act: qHTS Assay for Rab9 Promoter Activators | Huh7 Rab9 promoter-luciferase reporter, luminescence, 24 h | Potency, µM (series often up to 9.22 µM), hits mostly activators | hit rate 2.8% among 320,000 | AID 485297, 2010; also: nearly all actives have a fitted effect of over 60% in size
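Luminescence read-out: Huh7 cells stably expressing Rab9-luciferase, treated 24 h with compound at 37 °C, then lysed with luciferase reagent for 10 min at ambient before reading.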
ELG1 genotoxic: qHTS screen for small molecules that induce genotoxicity in human embryonic kidney (HEK293T) cells expressing luciferase-tagged ELG1; Potency, µM (series often up to 46 µM), usual class: activators; AID 504466, 2011; hit rate 1.3% among 330,000; HEK293T ELG1-luciferase reporter, luminescence, 16 h; also: nearly all actives have a fitted effect of over 60% in size
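Step 1: seed 2,000 HEK293T ELG1-luciferase cells per well. Step 2: add compound or DMSO, incubate 16 hr at 37 °C. Step 3: ONE-Glo, 30 min at room temperature, read luminescence.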
NPC1 prom act: qHTS Assay for NPC1 Promoter Activators; Potency, µM (series often up to 9.22 µM), most hits filed as activators; hit rate 2.4% among 320,000; Huh7 NPC1 promoter luciferase reporter, 24 h; also: nearly all actives have a fitted effect of over 60% in size
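Quantitative HTS used a cell-based reporter: Huh7 cells stably bearing the NPC1 promoter upstream of luciferase were treated with compounds for 24 h, and promoter activation was read as luminescence.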
FLuc counter: qHTS profiling assay for firefly luciferase inhibitor/activator using purifed enzyme and Km concentrations of substrates (counterscreen for miR-21 project) | Luciferin 4-monooxygenase (Photinus pyralis), P08659 | purified FLuc, Km substrates, luminescence inhibition | Potency, µM (doses to about 57.5 µM), usual class: inhibitors | hit rate 6.9% among 360,000 | AID 588342, 2011; also: nearly all actives have a fitted effect of over 55% in size
Target sequence (P08659 whole entry, looked up): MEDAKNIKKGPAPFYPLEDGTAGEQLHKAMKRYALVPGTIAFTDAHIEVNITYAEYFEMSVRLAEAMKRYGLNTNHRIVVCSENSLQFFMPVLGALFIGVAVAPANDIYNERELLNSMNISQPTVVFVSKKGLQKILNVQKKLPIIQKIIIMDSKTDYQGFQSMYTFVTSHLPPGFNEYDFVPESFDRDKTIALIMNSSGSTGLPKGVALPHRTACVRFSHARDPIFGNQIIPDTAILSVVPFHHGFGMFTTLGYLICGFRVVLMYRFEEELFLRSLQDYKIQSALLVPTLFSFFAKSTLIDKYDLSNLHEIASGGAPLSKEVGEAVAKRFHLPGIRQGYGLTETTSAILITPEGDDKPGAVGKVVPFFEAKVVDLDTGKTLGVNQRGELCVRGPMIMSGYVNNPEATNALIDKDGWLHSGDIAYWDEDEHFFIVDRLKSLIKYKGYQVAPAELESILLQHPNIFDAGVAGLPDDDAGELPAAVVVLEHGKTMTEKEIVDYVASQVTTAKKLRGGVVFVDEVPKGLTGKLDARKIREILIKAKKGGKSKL
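Purified P. pyralis luciferase, 10 nM final, with Km-level 10 uM D-luciferin and 10 uM ATP in 50 mM Tris acetate pH 7.5, 10 mM Mg acetate, 0.01% Tween-20, 0.05% BSA; 6-point qHTS titration about 60 µM downward; luminescence read.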
Each line names hits and unclear results; the compound was inactive in the other large screens. In the library only some 7.3% were active in any assay of this set; here they are far more common. Unless noted, calls follow the shape of the dose curve; as a rule, active = well fitted curve in the direction sought with a large enough effect; inconclusive = small, poorly fitted or top-dose-only effect, or another doubt; inactive = no such curve, though single readings can be large; an effect the other way counts as inactive or inconclusive.

CC(C)(C)OC(=O)N1CCC(c2c(C(=O)NCCN3CCOCC3)cnn2-c2ccccc2)CC1	none (no result: SMN2 splice up, uPA generation, Rab9 prom act, ELG1 genotoxic, NPC1 prom act)
COc1ccc2nc(NCc3cccnc3)sc2c1	Rab9 prom act inconclusive, FLuc counter inconclusive (no result: SMN2 splice up)
NC(=O)c1c(NC(=O)c2ccc(F)cc2Cl)sc2c1CCC2	Rab9 prom act inconclusive, NPC1 prom act inconclusive, FLuc counter 13µM (no result: SMN2 splice up)
CC(=O)N1/C(=C/c2ccc(N(C)C)cc2)C(=O)c2ccccc21	FLuc counter 17µM
NC(=O)COc1ccc(C(=O)/C=C2/C(=O)Nc3ccccc32)cc1	FLuc counter 10.7µM (no result: SMN2 splice up)
CC(=O)Nc1ccc(-c2csc(NCCc3ccccc3)n2)cc1	Rab9 prom act inconclusive, NPC1 prom act inconclusive, FLuc counter inconclusive (no result: SMN2 splice up)
O=C(CSc1ccc2nc(-c3ccccc3)cn2n1)Nc1ccccc1C(F)(F)F	none (no result: SMN2 splice up, uPA generation, Rab9 prom act, ELG1 genotoxic, NPC1 prom act)
c1ccc(OCCSc2nc3ccccc3o2)cc1	FLuc counter 21µM
CN(C)S(=O)(=O)N(CC(=O)Nc1ccc(C(F)(F)F)cc1)c1ccccc1	none (no result: uPA generation, Rab9 prom act, ELG1 genotoxic, NPC1 prom act)
COc1cc(NC(=O)NC2Cc3ccccc3C2)cc(OC)c1	FLuc counter 17µM (no result: SMN2 splice up)
COc1ccc(C2=CC(c3cccc(C)c3)n3nnnc3N2)cc1 (centres undefined)	none (no result: SMN2 splice up, uPA generation, Rab9 prom act, ELG1 genotoxic, NPC1 prom act)
CCc1ccc(C2=CC(c3c(F)cccc3Cl)n3c(nc4ccccc43)N2)cc1 (centres undefined)	FLuc counter 19µM (no result: SMN2 splice up, uPA generation, Rab9 prom act, ELG1 genotoxic, NPC1 prom act)
O=C(Nc1ccc2oc(-c3cccnc3)nc2c1)c1ccc(Br)cc1	none (no result: uPA generation, Rab9 prom act, ELG1 genotoxic, NPC1 prom act)
Cc1ccc(-c2nonc2NC(=O)c2ccc(F)cc2)cc1C	none (no result: SMN2 splice up, uPA generation, Rab9 prom act, ELG1 genotoxic, NPC1 prom act)
Cc1coc(C)c1C(=O)Nc1ccc2ccccc2c1	Rab9 prom act 2.8µM, ELG1 genotoxic inconclusive, NPC1 prom act 3.5µM, FLuc counter 11µM (no result: SMN2 splice up)
CC1CCCCN1CCCNC(=O)c1cc(Sc2cccc(Cl)c2)nc2ccccc12 (centres undefined)	none (no result: SMN2 splice up, uPA generation, Rab9 prom act, ELG1 genotoxic, NPC1 prom act)
O=C(Nc1ccc2c(c1)OCCO2)C1CCC1	none (no result: uPA generation)
c1csc(-c2nnc(NC3CCCCC3)c3ccccc23)c1	FLuc counter 12µM
O=C(NC1CCCC1)O[C@@H]1C(=O)c2cc(Br)ccc2O[C@H]1c1ccc2c(c1)OCO2	none (no result: uPA generation, Rab9 prom act, ELG1 genotoxic, NPC1 prom act, FLuc counter)
Cc1cc(C(=O)Nc2ccc3c(c2)OCCO3)co1	uPA generation inconclusive, Rab9 prom act 4.47µM, ELG1 genotoxic inconclusive, NPC1 prom act 3.16µM, FLuc counter 3.38µM (no result: SMN2 splice up)
CCn1c(SCC(=O)N/N=C(\C)c2ccncc2)nnc1-c1ccccc1	none (no result: SMN2 splice up)
O=C(N/N=C/C(Br)=C/c1ccccc1)c1ccccc1[N+](=O)[O-]	FLuc counter inconclusive (no result: SMN2 splice up)
Cc1nc2sc(-c3ccccc3)nn2c(=O)c1Br	SMN2 splice up 5.6µM, Rab9 prom act 2.2µM, ELG1 genotoxic inconclusive, NPC1 prom act 3.2µM, FLuc counter 8.5µM
Cc1ccc(-n2ncc3c(NCCCn4ccnc4)ncnc32)cc1	FLuc counter 12µM (no result: SMN2 splice up, uPA generation, Rab9 prom act, ELG1 genotoxic, NPC1 prom act)
COCCn1c(C)cc(C(=O)COC(=O)c2ccc3c(c2)NC(=O)CS3)c1C	FLuc counter 13.5µM
Brc1ccccc1OCCOc1cccc2cccnc12	SMN2 splice up inconclusive, FLuc counter 12µM
O=C(OCC(=O)N1CCCc2ccccc21)c1ccccc1[N+](=O)[O-]	Rab9 prom act inconclusive, ELG1 genotoxic inconclusive, NPC1 prom act inconclusive, FLuc counter 15µM (no result: SMN2 splice up)
O=C(Nc1ccc2oc(-c3cccnc3)nc2c1)c1ccco1	Rab9 prom act inconclusive, NPC1 prom act inconclusive, FLuc counter 15µM
C=CCOc1ccccc1C(=O)/C=C1/C(=O)Nc2ccccc21	uPA generation inconclusive, ELG1 genotoxic inconclusive, FLuc counter inconclusive (no result: SMN2 splice up)
CCN(CC)CCNC(=O)C1CCN(c2nn3cc(-c4ccc(F)cc4)nc3s2)CC1	FLuc counter 21.3µM (no result: SMN2 splice up, uPA generation, Rab9 prom act, ELG1 genotoxic, NPC1 prom act)
CC(C)(C)C(=O)Nc1nc(-c2ccccc2)ns1	SMN2 splice up 1.6µM, Rab9 prom act 0.63µM, NPC1 prom act 0.5µM, FLuc counter 5.4µM (no result: uPA generation)
Nc1ncnc2c1nc(-c1ccccc1)n2[C@H]1O[C@@H](CO)[C@@H](O)[C@H]1O	none (no result: uPA generation, Rab9 prom act, ELG1 genotoxic, NPC1 prom act, FLuc counter)
